For assay [1], the target named is DNA repair nuclease/redox regulator APEX1 (Homo sapiens) (UniProt P27695). Kind of assay: qHTS Validation Assay for Inhibitors of the Human Apurinic/apyrimidinic Endonuclease 1 (APE1) (AID 1705;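 further: TAMRA fluorescence gain over two minutes as APE1 cuts a quenched THF abasic duplex; on the % scale 0 is the no-effect control and ±100 the full control effect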). Particulars: purified APE1 endonuclease activity, fluorescence, titration; series mostly up to 57.1 µM. In a few lines:
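Substrate: 50 nM final fluorophore/quencher THF-abasic duplex. Enzyme preincubated with compounds 15 min, RT. Progress derived from fluorescence difference, third minus first kinetic read.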
(Quantitative high-throughput screening tests each substance at several concentrations.)

Assay [2] is described as follows: qHTS for differential inhibitors of proliferation of Plasmodium falciparum line 7G8 (AID 1815).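 Further: parasite growth measured after three days of incubation.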 Further: potency means the concentration at half of the fitted maximal effect.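 On activity change, negative = inhibition: plate controls were vehicle wells for no effect and reference inhibitor wells for full effect.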 As to conditions: Plasmodium falciparum 7G8 proliferation inhibition; series mostly up to 28.7 µM.
Assay [3] in a line: qHTS for differential inhibitors of proliferation of Plasmodium falciparum line GB4 (AID 1816).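 Further: parasite growth measured after 72 h incubation.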 Further: potency means the concentration at half of the fitted maximal effect.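 On activity change, negative = inhibition: 0% = vehicle DMSO and -100% = reference inhibitor.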 Particulars: Potency: Plasmodium falciparum GB4 proliferation inhibition; series mostly up to 28.7 µM.
A short description of assay [4]: qHTS for differential inhibitors of proliferation of Plasmodium falciparum line D10 (AID 1877).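 Further: parasites grown with compound for 72 h before DNA staining.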 Further: potency means the concentration at half of the fitted maximal effect.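 On activity change, negative = inhibition: plate controls were vehicle wells for no effect and reference inhibitor wells for full effect.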 As to conditions: series mostly up to 28.7 µM.
Assay [5] in a line: qHTS for differential inhibitors of proliferation of Plasmodium falciparum line Dd2 (AID 1882).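 Further: compound exposure of 72 h on infected erythrocytes; plate controls were DMSO vehicle for no effect and 0.29 µM artemisinin for full effect; nearly all actives have a fitted effect of over 65% in size.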 As to conditions: Potency: Plasmodium falciparum Dd2 proliferation inhibition; series mostly up to 28.7 µM. In outline: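 RBC culture, 0.3% parasitemia / 2.5% Hct final; cpd added by pin tool in DMSO; 72 h, 37 C, 5% CO2; lysis buffer + SYBR Green I, o/n RT dark; FI 485/535; norm. to artemisinin 0.29 uM and DMSO.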

Assay [6] in a line: qHTS for differential inhibitors of proliferation of Plasmodium falciparum line W2 (AID 1883).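 Further: parasites grown with compound for 72 h before lysis and staining.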 Further: potency means the concentration at half of the fitted maximal effect.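 On activity change, negative = inhibition: 0% = vehicle wells and -100% = control inhibitor wells.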 Particulars: Potency: Plasmodium falciparum W2 proliferation inhibition; series mostly up to 28.7 µM.
A short description of assay [7]: qHTS for differential inhibitors of proliferation of Plasmodium falciparum line HB3 (AID 1886).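 Further: parasites grown with compound for 72 h before SYBR Green readout.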 Further: potency means the concentration at half of the fitted maximal effect.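 On activity change, negative = inhibition: plate controls were vehicle for no effect and reference inhibitor for full effect.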 As to conditions: Potency: Plasmodium falciparum HB3 proliferation inhibition; series mostly up to 28.7 µM.
The target in assay [8] is ATP-dependent DNA helicase Q1 (Homo sapiens) (UniProt P46063). Nature of the assay: qHTS Validation Assay for Inhibitors of RecQ-Like Dna Helicase 1 (RECQ1) (AID 2353).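 Further: plate controls were DMSO vehicle for no effect and enzyme-free control for full effect.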 As to conditions: recombinant RECQ1 helicase DNA unwinding assay; series mostly up to 25.6 µM. In outline:
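RECQ1T1 50 nM; forked duplex (20 bp + 30-nt ss tails) 200 nM, ATP 2 mM final; pH 8.0, 2 mM MgCl2, 2.5 ug/ml poly(dI-dC); 15 min compound preincubation; discontinuous kinetic read over 2 h at RT.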

Assay [9] is described as follows: Cytometric Cell-Based qHTS for Inhibitors of the mTORC1 Signaling Pathway in MEF (Tsc2-/-, p53-/-) Cells (AID 2660).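 Further: Tsc2 and p53 null MEFs carrying empty vector with compound for 24 h; percent of cells above a phospho-rpS6 to PI ratio cutoff in each well; plate controls were DMSO for no effect and rapamycin for full effect.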 Particulars: mTORC1 pathway cytometry; series mostly up to 38.3 µM. In a few lines:
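Percent of cells positive for normalized phospho-S6 staining is reported, with the cutoff set from rapamycin (7.5 nM) versus DMSO wells. Tsc2-/-, p53-/- MEFs received compound for 24 hrs.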

A short description of assay [10]: High Content Imaging Cell-Based qHTS for Inhibitors of the mTORC1 Signaling Pathway in MEF (Tsc2-/-, p53-/-) Cells (AID 2666).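 Further: percent of cells scored positive for phospho-rpS6 Ser235/236 immunostaining by imaging.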 Particulars: at 38.3 µM (top of the series). In a few lines:
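Tsc2-/-, p53-/- MEFs (empty-vector stable) grown in DMEM + 10% FBS were exposed to compounds for 24 hrs at 37 degree Celsius, fixed, and stained with Alexa-488 anti-phospho-rpS6 Ser235/236 plus Hoechst. Imaging gave the percentage of positive cells per well.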

Assay [11] can be described thus: High Content Imaging Cell-Based qHTS for Inhibitors of the mTORC1 Signaling Pathway in MEF Cells (AID 2667).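 Further: Tsc2-/- p53-/- MEFs stably re-expressing wild-type Tsc2 exposed 24 h; plate controls were DMSO wells for no effect and rapamycin control wells for full effect.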 Particulars: series mostly up to 38.3 µM. In outline:
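Tsc2-/-, p53-/- MEFs stably re-expressing WT Tsc2, grown in DMEM + 10% FBS, were treated with compounds for 24 hrs at 37 degree Celsius, fixed, and stained with Alexa-488 phospho-rpS6 Ser235/236 antibody plus Hoechst; results given as % positive cells.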

A short description of assay [12]: Validation screen for small molecules that induce DNA re-replication in MCF 10A normal breast cells (AID 463097). Further: 0% is about no effect; nearly all actives have a fitted effect of over 60% in size. Particulars: MCF 10A cells, DNA re-replication phenotype imaging; series mostly up to 46.1 µM. In a few lines:
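Following 48 hr compound incubation (37 C, 5% CO2), MCF 10A cells receive Hoechst for 40 min at 37 C. Nuclei are then scanned (excitation 405 nm, emission 500-530 nm) for total fluorescence intensity.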

Assay [13] has as its target Endonuclease 4 (Escherichia coli (strain K12)) (UniProt P0A6C1). Kind of assay: Counterscreen for APE1 Inhibitors: qHTS Validation Assay for Inhibitors of Endonuclease IV (AID 1708). Further: on the % scale 0 is the no-effect control and ±100 the full control effect. Particulars: E. coli endonuclease IV, DNA cleavage fluorescence; series mostly up to 57.1 µM. In outline: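 The reaction buffer contained 50 mM Tris-HCl pH 7.5, 50 mM NaCl, 2 mM MgCl2, 1 mM DTT and 0.01% Tween-20. Incision of a 50 nM fluorophore/quencher THF substrate by 2 nM enzyme was measured kinetically.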
Background: A counterscreen serves to expose hits that act by an unwanted route or on another target.

Assay [14] is described as follows: qHTS for differential inhibitors of proliferation of Plasmodium falciparum line 3D7 (AID 1876).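 Further: parasite growth measured after three days of culture; 0% = vehicle wells and -100% = reference inhibitor wells.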 Particulars: P. falciparum 3D7 proliferation inhibition; series mostly up to 28.7 µM.
The target of assay [15] is RecQ-like DNA helicase BLM (Homo sapiens) (UniProt P54132). Kind of assay: qHTS Validation Assay for Inhibitors of Bloom's syndrome helicase (BLM) (AID 2364).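 Further: plate controls were DMSO vehicle for no effect and enzyme-free control for full effect.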 Particulars: BLM helicase DNA unwinding, fluorescence, in vitro; series mostly up to 57.1 µM. In outline:
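Forked 20-bp duplex substrate (200 nM, TAMRA/BHQ-2) plus 2 mM ATP added after 15 min compound preincubation with 50 nM enzyme, pH 8.0, poly(dI-dC) 2.5 ug/ml. Strand separation followed by fluorescence (525/598 nm) over 2 h, normalized to enzyme-free and DMSO controls.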

A short description of assay [16]: qHTS Assay for Lipid Storage Modulators (AID 1519; calls by dose curve; on activity change, negative = inhibition: on the % scale 0 is the no-effect control and ±100 the full control effect). As to conditions: Drosophila S3 cells, BODIPY lipid droplet/cell ratio, laser cytometry, cells loaded with oleic acid; for activity change, negative = inhibition: at 57.5 µM (top of the series). In outline: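 Cells seeded at 5,000 per well were treated with compounds over a concentration series and loaded with oleic acid (400 uM, as added). Lipid droplet fluorescence (488 nm excitation, 500-530 nm channel) was read by laser-scanning cytometry and normalized to 20 uM Triacsin C.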

Assay [17] is described as follows: Counterscreen for APE1 Inhibitors: Fluorescent Dye Displacement Validation Assay (AID 1707).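 Further: plate controls were ThO with dsDNA and no compound for no effect and ThO without dsDNA for full effect.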 Particulars: fluorescent dye displacement from DNA; series mostly up to 57.1 µM. In outline:
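Loss of Thiazole Orange fluorescence marks promiscuous DNA binders. The dye (250 nM) is mixed with 50 nM abasic-site dsDNA in pH7.5 Tris buffer containing MgCl2, then compounds are added and emission is read once.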

Assay [18] in a line: qHTS Assay for Identification of Small Molecule Inducers of Hypoxia Response (AID 2120; active means well fitted curve in the direction sought with a large enough effect in the signal ratio, with a control signal flat, not every such curve was filed as active; the % refers to the signal ratio; further: 0% is about no effect). As to conditions: hypoxia response reporter cells, beta-lactamase ratio readout; series mostly up to 104 µM. In a few lines: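 Read-out: CCF4 FRET emission ratio 460nm/530nm (excitation 405nm), converted to %Activity, with AC50 fitted across a compound titration. ME-180 cells carried an HRE-driven beta-lactamase reporter; compound exposure 17 h, 37 degrees C.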

Where [19] appears, read: measured here: cell count channel max response.
[20] abbreviates: measured here: lipid channel max response.

Each structure is given as a SMILES string. Results filed as inconclusive are left out. Activity calls are given as the source filed them. Unless noted, the call rests on the fitted dose curve; in most records, active means well fitted curve in the direction sought with a large enough effect; inconclusive means small, poorly fitted or top-dose-only effect, or another doubt; inactive means no such curve, though single readings can be large; an effect the other way counts as inactive or inconclusive.

Chain of DNA repair nuclease/redox regulator APEX1 (Homo sapiens) (P27695 whole entry, looked up): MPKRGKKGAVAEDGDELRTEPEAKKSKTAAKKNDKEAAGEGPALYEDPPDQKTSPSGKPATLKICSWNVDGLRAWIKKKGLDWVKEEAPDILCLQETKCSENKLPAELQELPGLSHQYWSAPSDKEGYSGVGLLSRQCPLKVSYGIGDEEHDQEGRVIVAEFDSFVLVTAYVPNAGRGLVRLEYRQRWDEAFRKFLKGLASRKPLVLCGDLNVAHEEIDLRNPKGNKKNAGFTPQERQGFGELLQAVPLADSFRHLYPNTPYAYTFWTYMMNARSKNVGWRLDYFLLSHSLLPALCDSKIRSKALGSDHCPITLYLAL
Chain of ATP-dependent DNA helicase Q1 (Homo sapiens) (P46063 whole entry, looked up): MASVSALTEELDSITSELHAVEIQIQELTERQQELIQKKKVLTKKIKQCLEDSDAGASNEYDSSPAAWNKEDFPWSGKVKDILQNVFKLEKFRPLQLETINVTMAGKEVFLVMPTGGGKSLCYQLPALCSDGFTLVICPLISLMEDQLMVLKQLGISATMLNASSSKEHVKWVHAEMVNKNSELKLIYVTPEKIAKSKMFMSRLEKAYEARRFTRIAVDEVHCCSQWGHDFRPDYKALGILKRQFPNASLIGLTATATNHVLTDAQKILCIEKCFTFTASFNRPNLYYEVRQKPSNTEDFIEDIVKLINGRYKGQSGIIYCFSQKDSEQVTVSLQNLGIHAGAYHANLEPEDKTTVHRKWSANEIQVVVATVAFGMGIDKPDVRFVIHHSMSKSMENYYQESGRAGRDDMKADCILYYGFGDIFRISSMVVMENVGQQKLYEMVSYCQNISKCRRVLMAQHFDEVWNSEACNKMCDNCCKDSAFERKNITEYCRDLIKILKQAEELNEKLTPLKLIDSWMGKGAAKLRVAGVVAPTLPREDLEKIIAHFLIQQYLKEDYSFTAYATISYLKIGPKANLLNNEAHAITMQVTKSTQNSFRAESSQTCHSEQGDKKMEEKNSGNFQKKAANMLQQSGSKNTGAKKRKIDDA
Chain of RecQ-like DNA helicase BLM (Homo sapiens) (P54132 whole entry, looked up): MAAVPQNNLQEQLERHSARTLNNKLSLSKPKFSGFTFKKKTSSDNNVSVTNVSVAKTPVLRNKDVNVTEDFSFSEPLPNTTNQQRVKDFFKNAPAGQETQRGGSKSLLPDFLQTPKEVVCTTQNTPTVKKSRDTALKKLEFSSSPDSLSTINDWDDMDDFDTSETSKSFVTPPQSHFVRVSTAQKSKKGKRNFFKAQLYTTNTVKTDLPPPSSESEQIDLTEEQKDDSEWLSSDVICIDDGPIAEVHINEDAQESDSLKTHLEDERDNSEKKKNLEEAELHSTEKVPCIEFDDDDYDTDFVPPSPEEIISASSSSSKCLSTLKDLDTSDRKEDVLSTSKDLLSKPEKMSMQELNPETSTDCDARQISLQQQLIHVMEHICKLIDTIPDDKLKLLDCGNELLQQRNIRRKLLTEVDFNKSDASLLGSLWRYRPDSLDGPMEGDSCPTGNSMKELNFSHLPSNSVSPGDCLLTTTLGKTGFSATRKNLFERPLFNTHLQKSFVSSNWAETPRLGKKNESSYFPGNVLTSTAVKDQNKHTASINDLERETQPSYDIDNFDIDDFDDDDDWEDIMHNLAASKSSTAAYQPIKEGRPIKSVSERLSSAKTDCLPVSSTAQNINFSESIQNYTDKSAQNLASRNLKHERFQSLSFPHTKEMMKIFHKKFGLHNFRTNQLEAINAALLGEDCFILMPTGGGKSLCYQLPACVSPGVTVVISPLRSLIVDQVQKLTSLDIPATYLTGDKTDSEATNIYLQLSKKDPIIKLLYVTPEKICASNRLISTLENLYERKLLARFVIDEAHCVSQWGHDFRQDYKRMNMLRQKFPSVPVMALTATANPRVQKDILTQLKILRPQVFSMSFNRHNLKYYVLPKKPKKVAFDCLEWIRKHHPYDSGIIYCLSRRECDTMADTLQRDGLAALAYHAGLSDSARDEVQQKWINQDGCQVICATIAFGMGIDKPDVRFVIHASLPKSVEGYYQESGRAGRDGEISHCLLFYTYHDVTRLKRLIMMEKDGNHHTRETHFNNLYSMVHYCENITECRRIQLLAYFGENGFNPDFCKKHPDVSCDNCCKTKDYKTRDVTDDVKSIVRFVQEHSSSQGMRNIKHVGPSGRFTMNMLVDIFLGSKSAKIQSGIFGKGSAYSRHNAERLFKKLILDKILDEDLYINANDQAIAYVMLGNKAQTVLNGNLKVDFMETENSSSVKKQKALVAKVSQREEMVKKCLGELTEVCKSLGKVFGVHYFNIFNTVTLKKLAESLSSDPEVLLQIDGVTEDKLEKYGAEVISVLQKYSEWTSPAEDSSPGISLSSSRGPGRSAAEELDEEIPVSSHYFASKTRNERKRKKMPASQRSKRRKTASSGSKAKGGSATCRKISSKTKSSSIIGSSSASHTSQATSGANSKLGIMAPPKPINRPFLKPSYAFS

As to `CCC(C)N(C)C(=O)c1cc2ccccc2c(-c2ccccc2Cl)n1` (stereo unspecified), the compound was called inactive in assay [1], in [8], in assay [9], in assay [10] and in assay [11]. Besides, the Potency in assay [2] is 7.94 µM (active); in assay [3], 12.6 µM (active); in assay [4], 11.2 µM (active); in [6], 7.94 µM (active); in assay [7], 12.6 µM (active). The Potency entry in assay [5] and in assay [12] was “inactive” in each case.

Take `Cc1cn[nH]c1`: the compound was classed as inactive in assay [13], in assay [8], in assay [9], in [10] and in assay [11]. For the same compound, the Potency entry in assay [2], in assay [3], in assay [14], in assay [4], in assay [5] and in [6] was “inactive” throughout. In addition, the Potency result in assay [7], in [15] and in [12] was “inactive” in each case.

For `c1ccc([C@H]2CN3CCSC3=N2)cc1`, in assay [16], the activity change, negative = inhibition is 0.161% (inactive). For the same compound, the max response in assay [16] (setting [19]) came to 21.4%; in assay [16] (setting [20]), 20.7%. Besides, the compound was classed as inactive in [1], in assay [13], in [8], in assay [9], in assay [10] and in [11]. Besides, the Potency entry in assay [2], in assay [14], in assay [4], in assay [5], in assay [7] and in [12] was “inactive” throughout.

In the case of `Cc1cnc(NC(=O)C2=C(O)c3ccccc3S(=O)(=O)N2C)s1`, the result in assay [1], in [17], in [13], in [8], in assay [9] and in assay [10] was inactive. Moreover, in assay [11], the compound was classed as inactive. The Potency entry in [14], in assay [4], in assay [5], in assay [7], in [15] and in [12] was “inactive” in each case. Besides, the Potency in assay [6] was 8.91 µM (active).

With `Cc1ccccc1C(OCCN(C)C)c1ccccc1` (stereo unspecified), the activity change, negative = inhibition in assay [16] was -0.936% (inactive). Further, the max response is -31.3% in assay [16] (setting [19]) and -33.7% in assay [16] (setting [20]). Further, the compound was classed as inactive in [1], in assay [13], in assay [8], in assay [9], in assay [10] and in assay [11]. For the same compound, the values for the Potency in assay [2] and in [6] were 3.98 µM (active) and 0.708 µM (active), respectively. Also, the Potency entry in assay [4] and in [12] was “inactive” each time.

Regarding `Nc1ncnc2nc(-c3ccc(N4CCOCC4)nc3)cc(-c3cccc(Br)c3)c12`, the outcome in assay [9], in [10] and in assay [11] was inactive.

Turning to `CCCC(CCC)C(=O)O`, the activity change, negative = inhibition in assay [16] was 7.45% (inactive). In addition, the results for the max response in [16] (setting [19]) and in [16] (setting [20]) were 23.9% and 36.2%, respectively. For the same compound, the call in assay [1], in assay [13], in [18], in assay [8], in assay [9] and in assay [10] was inactive. Besides, the call in assay [11] was inactive. Further, the Potency entry in assay [12] is “inactive”.

As to `NCCCC(N)(C(=O)O)C(F)F` (stereo unspecified), the compound was classed as inactive in assay [1], in assay [13], in assay [8], in [9], in assay [10] and in assay [11]. For the same compound, the Potency entry in assay [2], in assay [3], in [14], in [4], in assay [5] and in assay [6] was “inactive” in each case. In addition, the Potency entry in [7] and in assay [12] was “inactive” in each case.
